From the supplement of paper PMC6897291

How the values were obtained:
[1] = system: U-2932; assay: growth inhibition by drug alone (1 - RLU/untreated control) (fraction); higher = stronger inhibition; details: 177Lu-lilotomab satetraxetan 0 ug/ml
Method in brief: (§1)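 A radiolabelled anti-CD37 antibody conjugate (~600 MBq/mg) was applied for 18 h at 0.5 µg/ml to RIVA and 1 µg/ml to U-2932 cells, with untreated cells run alongside. All cells were washed and seeded at 3,000 cells/well onto library-printed plates at 10/100 nM (RIVA) or 10/1,000 nM (U-2932). Growth inhibition was based on RealTime-Glo luminescence compared with untreated no-drug wells. Daily reads began on day 3 after 1 h at 37°C, with each value being 1 − RLU/mean of the 48 such wells on that plate.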

[2] = system: RIVA; assay: as above; details: 177Lu-lilotomab satetraxetan 0 ug/ml
Method in brief: as §1

[3] = system: U-2932; assay: growth inhibition by drug plus 177Lu-lilotomab satetraxetan (1 - RLU/untreated control) (fraction); higher = stronger inhibition; details: 177Lu-lilotomab satetraxetan 1 ug/ml
Method in brief: as §1

[4] = system: RIVA; assay: as above; details: 177Lu-lilotomab satetraxetan 0.5 ug/ml
Method in brief: as §1

| Compound | growth inhibition by drug alone ([1]; 10 nM, time (day): 3) | growth inhibition by drug alone ([1]; 10 nM, time (day): 4) | growth inhibition by drug alone ([1]; 10 nM, time (day): 5) | growth inhibition by drug alone ([1]; 10 nM, time (day): 6) | growth inhibition by drug alone ([1]; 1000 nM, time (day): 3) | growth inhibition by drug alone ([1]; 1000 nM, time (day): 4) | growth inhibition by drug alone ([1]; 1000 nM, time (day): 5) | growth inhibition by drug alone ([1]; 1000 nM, time (day): 6) | growth inhibition by drug alone ([2]; 10 nM, time (day): 3) | growth inhibition by drug alone ([2]; 10 nM, time (day): 4) | growth inhibition by drug alone ([2]; 10 nM, time (day): 5) | growth inhibition by drug alone ([2]; 10 nM, time (day): 6) | growth inhibition by drug alone ([2]; 100 nM, time (day): 3) | growth inhibition by drug alone ([2]; 100 nM, time (day): 4) | growth inhibition by drug alone ([2]; 100 nM, time (day): 5) | growth inhibition by drug alone ([2]; 100 nM, time (day): 6) | growth inhibition by drug plus 177Lu-lilotomab satetraxetan ([3]; 10 nM, time (day): 3) | growth inhibition by drug plus 177Lu-lilotomab satetraxetan ([3]; 10 nM, time (day): 4) | growth inhibition by drug plus 177Lu-lilotomab satetraxetan ([3]; 10 nM, time (day): 5) | growth inhibition by drug plus 177Lu-lilotomab satetraxetan ([3]; 10 nM, time (day): 6) | growth inhibition by drug plus 177Lu-lilotomab satetraxetan ([3]; 1000 nM, time (day): 3) | growth inhibition by drug plus 177Lu-lilotomab satetraxetan ([3]; 1000 nM, time (day): 4) | growth inhibition by drug plus 177Lu-lilotomab satetraxetan ([3]; 1000 nM, time (day): 5) | growth inhibition by drug plus 177Lu-lilotomab satetraxetan ([3]; 1000 nM, time (day): 6) | growth inhibition by drug plus 177Lu-lilotomab satetraxetan ([4]; 10 nM, time (day): 3) | growth inhibition by drug plus 177Lu-lilotomab satetraxetan ([4]; 10 nM, time (day): 4) | growth inhibition by drug plus 177Lu-lilotomab satetraxetan ([4]; 10 nM, time (day): 5) | growth inhibition by drug plus 177Lu-lilotomab satetraxetan ([4]; 10 nM, time (day): 6) | growth inhibition by drug plus 177Lu-lilotomab satetraxetan ([4]; 100 nM, time (day): 3) | growth inhibition by drug plus 177Lu-lilotomab satetraxetan ([4]; 100 nM, time (day): 4) | growth inhibition by drug plus 177Lu-lilotomab satetraxetan ([4]; 100 nM, time (day): 5) | growth inhibition by drug plus 177Lu-lilotomab satetraxetan ([4]; 100 nM, time (day): 6) |
| --- | --- | --- | --- | --- | --- | --- | --- | --- | --- | --- | --- | --- | --- | --- | --- | --- | --- | --- | --- | --- | --- | --- | --- | --- | --- | --- | --- | --- | --- | --- | --- | --- |
| Cn1cc(C2=C(c3ccc(Cl)cc3Cl)C(=O)NC2=O)c2ccccc21 | -0.00858 | 0.00823 | 0.113 | -0.0764 | -0.0209 | -0.0468 | -0.0762 | -0.00785 | -0.0583 | -0.11 | -0.108 | -0.172 | -0.488 | -0.393 | -0.389 | -0.481 | -0.0696 | 0.00483 | 0.017 | -0.0529 | 0.0138 | 0.0592 | 0.059 | 0.146 | 0.449 | 0.533 | 0.546 | 0.555 | 0.465 | 0.512 | 0.502 | 0.492 |
| O=C1[C@H](CC[C@H](O)c2ccc(F)cc2)[C@@H](c2ccc(O)cc2)N1c1ccc(F)cc1 [Ezetimibe (Zetia)] | 0.207 | 0.167 | 0.0126 | -0.0222 | 0.1 | 0.113 | 0.0388 | -0.0102 | 0.0453 | 0.0693 | -0.0268 | -0.174 | -0.17 | -0.068 | -0.0985 | -0.21 | 0.101 | 0.145 | 0.218 | 0.274 | 0.142 | 0.17 | 0.216 | 0.332 | 0.537 | 0.594 | 0.604 | 0.623 | 0.406 | 0.479 | 0.489 | 0.494 |
| O=C(Nc1cccnc1)N1CCC(Cc2cccc(Oc3ccc(C(F)(F)F)cn3)c2)CC1 | 0.144 | 0.101 | -0.0107 | -0.0195 | 0.779 | 0.796 | 0.833 | 0.872 | 0.473 | 0.369 | 0.37 | 0.34 | -0.00381 | 0.0224 | 0.0325 | -0.0255 | 0.152 | 0.18 | 0.262 | 0.319 | 0.299 | 0.291 | 0.395 | 0.544 | 0.71 | 0.692 | 0.714 | 0.718 | 0.554 | 0.566 | 0.583 | 0.595 |
